High-throughput results (PubChem)
mcGAS RapidFire – mouse cGAS inhibition by mass spec; Q8C6L5; recombinant mouse cGAS, cGAMP by RapidFire MS; inhibition, % at 12.5 µM; actives 0.18% (n = 130,000); AID 1259397;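 active = inhibition of cGAS enzyme activity at or above 60%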;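 also: enzyme stimulated by 45 bp dsDNA with ATP and GTP substrates; cGAMP share of summed cGAMP plus half ATP and half GTP signals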
Target sequence (Q8C6L5 whole entry, looked up): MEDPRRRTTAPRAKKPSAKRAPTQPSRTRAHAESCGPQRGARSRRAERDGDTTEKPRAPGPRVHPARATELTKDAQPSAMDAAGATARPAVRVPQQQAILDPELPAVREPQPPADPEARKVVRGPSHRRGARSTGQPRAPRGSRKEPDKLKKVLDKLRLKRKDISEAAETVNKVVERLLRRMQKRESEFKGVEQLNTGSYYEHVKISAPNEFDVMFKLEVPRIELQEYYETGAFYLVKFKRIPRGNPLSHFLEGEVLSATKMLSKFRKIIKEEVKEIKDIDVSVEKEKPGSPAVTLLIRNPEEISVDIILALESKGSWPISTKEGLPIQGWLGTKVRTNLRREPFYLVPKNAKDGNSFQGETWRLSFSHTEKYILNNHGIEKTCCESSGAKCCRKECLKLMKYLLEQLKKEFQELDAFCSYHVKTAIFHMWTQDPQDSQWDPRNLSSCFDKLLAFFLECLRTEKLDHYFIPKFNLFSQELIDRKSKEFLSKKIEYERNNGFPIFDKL
Of the large screens only hits and unclear results are named; the others gave an inactive call; ! = not confirmed by another sample. Many of the other results were omitted from the sample, so hits are more common in it than they were.

S=c1nc(-c2ccccc2)c(-c2ccccc2)n[nH]1	none
N=C1/C(=C/c2cccs2)C(=O)N=C2SC(Cc3ccccc3)=NN12	none
CCN(CC)C(=S)SSC(=S)N(CC)CC	mcGAS RapidFire 76!
C=C(Br)CNC(=O)N1CCCN(C(=O)c2ccccc2Cl)CC1	none
CCC1CCCN1CCCS(=O)(=O)NC (configuration not stated)	none
CC(=O)Nc1cc(-c2ccccc2)nn1-c1ccc(C(=O)NCCC2=CCCCC2)cc1	none
O=c1scc(C(F)(F)F)n1Cc1ccc(Br)cc1	none
O=C(O)CN1C(=O)C(=NN2C(=O)CSC2=S)c2ccccc21	mcGAS RapidFire 92
CCCn1c(=O)n(CCC(=O)N2CCCn3ncnc32)c2ccccc21	none
NC(=O)COc1ccc(C(=O)NNC(=O)CN2c3cccc4cccc(c34)S2(=O)=O)cc1	none
O=C(Nc1cccc(-c2cscn2)c1)c1ccc2nccnc2c1	none
CCC1CCC(N(C(=O)c2cnc(C)s2)c2cccc(N3CCCC3)c2)CC1 (configuration not stated)	none
Cc1cc(C(=O)NNC(=O)CCNC(=O)c2ccco2)c(C)o1	none
c1csc(-c2csc(N3CCCC3)n2)c1	none
COCCNc1ncnc2c1nnn2C	none
COC1CCN(C(=O)Cc2ccccc2Br)CC1	none
O=C(c1cccs1)N1CCC(c2nc3cc(Cl)ccc3s2)CC1	none
COc1ccc(CN(C)Cc2nnc(C(C)C)o2)cc1OC(F)F	mcGAS RapidFire 81
Cc1nnc(-c2cccc(C(C)N3CCCC3)c2)s1 (configuration not stated)	none
FC(F)(F)C1CCCN(CCCc2nnnn2-c2ccccc2)C1 (configuration not stated)	none
O=C(CN1c2cccc3cccc(c23)S1(=O)=O)c1c[nH]c2ccccc12	mcGAS RapidFire 87
Cc1nc(C)c(CNC2CCCSC2)s1 (configuration not stated)	none
COc1ccc(/C=C2N=C(/C=C/c3cccc(Cl)c3Cl)OC\2=O)cc1	none
O=C1Nc2ccc(Br)cc2C1=O	none
O=C(COc1ccc(Cl)c2ccccc12)Nc1ncccc1O	mcGAS RapidFire 95
O=C1NC2(CCOc3ccccc32)C(=O)N1Cc1coc(-c2cccs2)n1 (configuration not stated)	mcGAS RapidFire 95
CN1CCN(C)C(CNC(=O)C2CC2c2ccc(Cl)c(Cl)c2)C1 (configuration not stated)	none
O=C(Nc1ccc2c(c1)OCO2)N(CC1CCCCC1)C1CC1	none
COc1cc(CN(C)Cc2oc(CO)cc(=O)c2O)ccc1OC(F)F	none
CCN1CCN(CCC(=O)NCC2(O)CCCCCC2)CC1	none
N#CC1(c2ccccn2)Cc2cc([N+](=O)[O-])ccc2N2CCCCC21 (configuration not stated)	none
CC(C)c1cc(C2CCN(C(=O)c3nc(C(C)C)cs3)CC2)[nH]n1	none
CCc1c(C)sc2[nH]c(=S)n(C)c(=O)c12	none
COc1cc(CSc2nnnn2-c2ccccc2)ccc1OC(F)F	none
O=C(O)CNC(=O)CN1C(=O)CSC1=S	none
CCc1c(C)[nH]n(-c2nc3ccccc3[nH]2)c1=O	none
Cc1cc(C)cc(CN2C(=O)NC3(CCOc4ccccc43)C2=O)c1 (configuration not stated)	none
O=C1OC(/C=C/c2cccc(Cl)c2Cl)=NC/1=C/c1ccccc1[N+](=O)[O-]	none
Cc1cc(-c2cc(=O)[nH]c(-c3ccc(CN4CCN(C)CC4)cc3)n2)c(C)o1	mcGAS RapidFire 71
Cc1ccc(NC(=O)CSc2nnc(CCC(=O)O)c(=O)[nH]2)cc1Cl	none
Cc1nc2c(c(C(F)(F)F)n1)CC(C(=O)O)CC2 (configuration not stated)	none
Cc1c(NCC2CCCO2)nn2c(C(F)(F)F)nnc2c1C (configuration not stated)	none
Cc1noc(C)c1N=Cc1ccc(F)c(F)c1	none
CC1Sc2ccc(C(=O)N(C)C3CCCCC3)cc2NC1=O (configuration not stated)	none
CCn1c(C)cc(O)c(C(c2ccc(SC)cc2)N2CCCCC2)c1=O (configuration not stated)	none
O=C(Nc1ncc([N+](=O)[O-])s1)c1ccc(=O)n(Cc2ccc(F)cc2)c1	none
Cc1cccc(C)c1NC(=O)CC1CSc2ncc(C)c(=O)n21 (configuration not stated)	none
CC(O)=CP(=O)(c1ccccc1)c1ccccc1	none
Cc1oc(C)c(C(=O)Nc2cccc(N3CCCC3=O)c2)c1C	none
O=C(Nc1ncc([N+](=O)[O-])s1)c1cccs1	mcGAS RapidFire 86
CN1C(=O)CC(C(=O)Nc2ccccc2)SC1=Nc1ccc(Cl)c(C(F)(F)F)c1 (configuration not stated)	none
CCCCc1noc(C(C)SCCn2nc3ccccn3c2=O)n1 (configuration not stated)	none
O=C(c1ccc(Cl)cc1)N1CCCCC(Sc2nnnn2C2CC2)C1=O (configuration not stated)	none
O=C(COc1cccc2cccnc12)NC1CCSc2ccccc21 (configuration not stated)	none
N#CC1C(=N)SC(=N)C(C#N)C1c1ccc([N+](=O)[O-])cc1 (configuration not stated)	mcGAS RapidFire 62
CCCN1C(=O)C(=Cc2c(N3CCN(CCO)CC3)nc3c(C)cccn3c2=O)SC1=S	none
Cc1nn(-c2ccccc2)c(C)c1CC(=O)N(C)Cc1ncc[nH]1	none
OC(C#Cc1ccccc1)c1ncc(-c2ccccc2)[nH]1 (configuration not stated)	none
CCCC1(CNC(=O)c2c(C)oc3ncn(C)c(=O)c23)CCC1	none
Cc1noc2c1C(c1ccsc1)C(C#N)C(N)=N2 (configuration not stated)	none
CCOC(=O)NNC(=O)c1cc(C)oc1C	none
COc1ccnc(Cn2nc(C3CCNCC3)n(-c3ccccc3)c2=O)c1	none
CCc1noc(C(C)N2CCN(S(=O)(=O)c3c(C)c(C)c(C)c(C)c3C)CC2)n1 (configuration not stated)	none
O=[N+]([O-])c1ccc(C2CN=C(Nc3ccccc3)O2)cc1 (configuration not stated)	none
CC(C)=CC(=O)N1CCC(c2cc(C(C)C)n[nH]2)CC1	none
COc1cc(C)c2c(c1C=O)Oc1c(c(C)c(O)c3c1C(O)OC3=O)OC2=O (configuration not stated)	none
Cc1cc(C(=O)NNC(=O)C=Cc2ccco2)c(C)o1	mcGAS RapidFire 67
CN(Cc1ccc(-c2nc(-c3ccncc3)cc(=O)[nH]2)cc1)Cc1ccoc1	none
Cc1cc(O)c(C=O)c2c1C(=O)Oc1c(C)c(O)c3c(c1O2)C(O)OC3=O (configuration not stated)	mcGAS RapidFire 85
O=C(C1CC1c1ccc(Cl)c(Cl)c1)N1CCCn2ncnc21 (configuration not stated)	mcGAS RapidFire 96
Cc1ccc(C(=O)c2nc3c(n2O)CCCCC3)cc1	mcGAS RapidFire 90
Cc1[nH]n(-c2nc3ccccc3[nH]2)c(=O)c1C	none
COc1cc(-c2ccc(NN=C3C=Cc4c(S(=O)(=O)O)cc(S(=O)(=O)O)c(N)c4C3=O)c(OC)c2)ccc1NN=C1C=Cc2c(S(=O)(=O)O)cc(S(=O)(=O)O)c(N)c2C1=O	mcGAS RapidFire 98
CC1CCC2(CC1)NC(=O)N(NC(=O)CSc1ncn[nH]1)C2=O (configuration not stated)	none
COc1cc(-c2cccc(C(=O)O)c2)ccc1NC(C)=O	none
Cc1c(C)n(C)c2ccc(C(=O)O)cc12	none
CCCCc1cc(=O)[nH]c(-c2ccc(CN3CCN(C(=O)N(C)C)CC3)cc2)n1	none
Cc1oc2ncn(C)c(=O)c2c1C(=O)Nc1cccc(COCC2CC2)c1	mcGAS RapidFire 94
Cn1nnc2c(SCC(=O)NC(C)(C)C)ncnc21	none
CC(C)(C)n1cccc(/C=N\NC(N)=S)c1=S	mcGAS RapidFire 72
COc1ccc2c(=O)c3c(=O)n(Cc4ccccc4)c(-c4ccccc4)nc3oc2c1	none
